Of roughly 8,800 targets only a part is listed; those with a hit were picked by preference. About 0.5% of all pairs of compound and target were hits.
Tests used:
Test in all cases: log2 fold change, soluble protein after heating vs DMSO (PISA); higher = thermal stabilisation; K562 lysate, 10 uM; active = over 0.2 and 3.5 SD of the protein, either way, in both replicates (recomputed)
[1] = compound: NCC(=O)Nc1ccc(-n2nc(C(F)(F)F)cc2-c2ccc3c(ccc4ccccc43)c2)cc1
Summary of the method: (§1)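 Dounce homogenisation of K562 pellets in PBS pH 7.4 with 1 mM MgCl2 produced a crude extract, used at 1 mg/mL protein. Exposure to 10 μM compound lasted 30 min, and aliquots were then heated for 3 min across 48°C-58°C, pooled and brought to 0.5% NP-40 at 4°C. The supernatant after 21,000xg for 90 min was quantified by TMTpro 16plex LC-MS/MS with channel sums equalised. Duplicate values are given as log-two fold change in thermal stability relative to solvent controls.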

vorinostat = compound: O=C(CCCCCCC(=O)Nc1ccccc1)NO [vorinostat]
Summary of the method: as §1

silmitasertib = compound: O=C(O)c1ccc2c(c1)nc(Nc1cccc(Cl)c1)c1ccncc12 [silmitasertib]
Summary of the method: as §1

[2] = compound: O=C1NC(=O)C(c2cnc3ccccn23)=C1c1cn2c3c(cc(F)cc13)CN(C(=O)N1CCCCC1)CC2
Summary of the method: as §1

entospletinib = compound: c1cn2cc(-c3ccc4cn[nH]c4c3)nc(Nc3ccc(N4CCOCC4)cc3)c2n1 [entospletinib]
Summary of the method: as §1

Measured: log2 fold change

FAM98A (UniProt Q8NCA5)
active: vorinostat -0.558
inactive: [1] 0.027 | silmitasertib 0.005 | [2] 0.01 | entospletinib 0.006

FANCD2 isoform 1 (UniProt Q9BXW9)
inactive: [1] 0.078 | silmitasertib -0.012 | [2] 0.008 | entospletinib -0.005
active: vorinostat -0.25

EMC7 (UniProt Q9NPA0)
inactive: [1] 0.015 | vorinostat 0.085 | silmitasertib -0.007 | [2] -0.018 | entospletinib -0.023

EP300 (UniProt Q09472)
inactive: [1] 0.018 | silmitasertib 0.06 | [2] 0.015 | entospletinib -0.005
active: vorinostat -0.338

FAM111A (UniProt Q96PZ2)
inactive: [1] 0.036 | vorinostat -0.364 | silmitasertib 0.1 | [2] 0.048 | entospletinib 0.044

FAM76B (UniProt Q5HYJ3)
Chain of UniProt Q5HYJ3 (Q5HYJ3 whole entry, looked up): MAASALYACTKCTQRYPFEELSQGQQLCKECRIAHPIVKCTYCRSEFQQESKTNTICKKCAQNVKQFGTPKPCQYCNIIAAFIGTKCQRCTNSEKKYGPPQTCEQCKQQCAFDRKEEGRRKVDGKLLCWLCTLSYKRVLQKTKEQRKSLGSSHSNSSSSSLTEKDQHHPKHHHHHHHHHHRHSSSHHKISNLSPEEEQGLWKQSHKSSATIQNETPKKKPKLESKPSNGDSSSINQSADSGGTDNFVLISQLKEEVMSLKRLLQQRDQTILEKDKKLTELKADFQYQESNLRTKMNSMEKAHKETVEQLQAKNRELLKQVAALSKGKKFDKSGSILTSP
inactive: [1] -0.018 | vorinostat 0.026 | silmitasertib 0 | [2] 0.012 | entospletinib -0.014

FDX2 (UniProt Q6P4F2)
Chain of UniProt Q6P4F2 (Q6P4F2 whole entry, looked up): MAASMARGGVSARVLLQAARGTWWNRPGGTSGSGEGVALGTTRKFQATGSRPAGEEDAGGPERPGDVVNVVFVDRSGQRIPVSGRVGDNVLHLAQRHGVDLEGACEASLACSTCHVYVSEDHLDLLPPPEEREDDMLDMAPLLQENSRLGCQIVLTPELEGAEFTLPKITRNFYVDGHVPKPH
inactive: [1] -0.03 | vorinostat 0.195 | silmitasertib -0.069 | [2] -0.066 | entospletinib 0.042

FADS3 (UniProt Q9Y5Q0)
inactive: [1] 0.21 | vorinostat 0.247 | silmitasertib -0.126 | [2] 0.004 | entospletinib -0.185

FBXO38 (UniProt Q6PIJ6)
inactive: [1] -0.029 | vorinostat -0.393 | silmitasertib 0.34 | [2] -0.159 | entospletinib -0.173

FAM120B (UniProt Q96EK7)
Chain of UniProt Q96EK7 (Q96EK7 whole entry, looked up): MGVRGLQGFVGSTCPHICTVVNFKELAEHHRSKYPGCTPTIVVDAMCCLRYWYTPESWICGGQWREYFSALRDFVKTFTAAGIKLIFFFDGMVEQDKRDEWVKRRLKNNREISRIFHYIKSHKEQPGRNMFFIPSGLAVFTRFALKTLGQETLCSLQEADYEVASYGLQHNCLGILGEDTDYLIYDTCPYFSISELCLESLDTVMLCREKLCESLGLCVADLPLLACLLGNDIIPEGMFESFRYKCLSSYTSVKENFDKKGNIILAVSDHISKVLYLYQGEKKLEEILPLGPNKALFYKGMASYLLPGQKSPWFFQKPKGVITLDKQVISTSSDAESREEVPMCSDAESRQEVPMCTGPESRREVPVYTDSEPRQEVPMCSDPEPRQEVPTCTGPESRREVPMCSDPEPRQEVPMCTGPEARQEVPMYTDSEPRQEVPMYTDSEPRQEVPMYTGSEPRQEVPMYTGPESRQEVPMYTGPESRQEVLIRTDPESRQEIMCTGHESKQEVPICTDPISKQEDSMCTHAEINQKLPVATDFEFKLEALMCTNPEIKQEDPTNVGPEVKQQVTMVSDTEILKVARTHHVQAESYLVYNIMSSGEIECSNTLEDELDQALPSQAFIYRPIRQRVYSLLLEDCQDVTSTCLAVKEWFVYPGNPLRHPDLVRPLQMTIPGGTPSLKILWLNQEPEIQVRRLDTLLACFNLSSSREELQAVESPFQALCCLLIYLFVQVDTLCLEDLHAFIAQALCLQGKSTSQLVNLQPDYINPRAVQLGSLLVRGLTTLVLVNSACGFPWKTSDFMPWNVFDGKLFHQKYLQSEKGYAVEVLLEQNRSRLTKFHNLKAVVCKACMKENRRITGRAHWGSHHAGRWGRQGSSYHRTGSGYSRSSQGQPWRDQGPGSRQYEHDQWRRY
inactive: [1] -0.002 | silmitasertib 0.041 | [2] -0.022 | entospletinib -0.001
active: vorinostat -0.299

G6PD isoform 2 (UniProt P11413)
active: vorinostat -0.46
inactive: [1] 0.008 | silmitasertib -0.008 | [2] -0.003 | entospletinib 0.032

EHD2 (UniProt Q9NZN4)
inactive: [1] 0.005 | silmitasertib 0.073 | [2] 0.018 | entospletinib 0.032
active: vorinostat -0.282

GABPB1 isoform 3 (UniProt Q06547)
active: vorinostat -0.41
inactive: [1] -0.012 | silmitasertib 0.08 | [2] 0.067 | entospletinib -0.024

FTL (UniProt P02792)
inactive: [1] -0.064 | vorinostat 0.018 | silmitasertib 0.057 | [2] 0.011 | entospletinib -0.151

EXOC5 (UniProt O00471)
inactive: [1] 0.036 | silmitasertib 0.036 | [2] 0.002 | entospletinib 0.025
active: vorinostat -0.293

ERLIN2 (UniProt O94905)
inactive: [1] -0.012 | vorinostat 0.032 | silmitasertib 0.019 | [2] -0.005 | entospletinib 0.016

FANCI (UniProt Q9NVI1)
inactive: [1] 0.002 | silmitasertib 0.062 | [2] 0.018 | entospletinib 0.039
active: vorinostat -0.389

DYNC1I2 isoform 5 (UniProt Q13409)
inactive: [1] 0.009 | vorinostat 0.126 | silmitasertib 0.03 | [2] -0.005 | entospletinib -0.007

FIBP (UniProt O43427)
Chain of UniProt O43427 (O43427 whole entry, looked up): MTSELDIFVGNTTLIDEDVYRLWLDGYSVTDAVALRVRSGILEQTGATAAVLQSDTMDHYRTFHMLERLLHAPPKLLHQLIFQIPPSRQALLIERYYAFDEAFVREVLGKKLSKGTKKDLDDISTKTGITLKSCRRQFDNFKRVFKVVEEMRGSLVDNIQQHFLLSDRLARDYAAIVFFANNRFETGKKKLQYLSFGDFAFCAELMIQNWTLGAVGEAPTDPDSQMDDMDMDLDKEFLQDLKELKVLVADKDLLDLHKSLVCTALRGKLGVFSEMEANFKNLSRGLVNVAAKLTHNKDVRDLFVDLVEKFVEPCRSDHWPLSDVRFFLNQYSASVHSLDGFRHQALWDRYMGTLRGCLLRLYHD
inactive: [1] -0.049 | vorinostat -0.006 | silmitasertib 0.119 | [2] -0.02 | entospletinib -0.049

FADS1, A0A0A0MR51
inactive: [1] 0.054 | vorinostat 0.093 | silmitasertib -0.003 | [2] -0.046 | entospletinib -0.028

FAM118A (UniProt Q9NWS6)
inactive: [1] 0.027 | silmitasertib 0.024 | [2] -0.003 | entospletinib -0.014
active: vorinostat -0.834

EPB41, A0A2R8Y6D0
inactive: [1] 0.082 | vorinostat 0.094 | silmitasertib 0.037 | [2] -0.08 | entospletinib 0.016

GBF1 (UniProt Q92538)
active: vorinostat -0.304
inactive: [1] -0.019 | silmitasertib 0.023 | [2] 0.043 | entospletinib 0.008

EAPP (UniProt Q56P03)
inactive: [1] -0.083 | vorinostat 0.029 | silmitasertib -0.086 | [2] 0.024 | entospletinib 0.024

EPRS (UniProt P07814)
inactive: [1] -0.01 | silmitasertib 0.037 | [2] 0.009 | entospletinib 0.021
active: vorinostat -0.365

FCHO1 (UniProt O14526)
Chain of UniProt O14526 (O14526 whole entry, looked up): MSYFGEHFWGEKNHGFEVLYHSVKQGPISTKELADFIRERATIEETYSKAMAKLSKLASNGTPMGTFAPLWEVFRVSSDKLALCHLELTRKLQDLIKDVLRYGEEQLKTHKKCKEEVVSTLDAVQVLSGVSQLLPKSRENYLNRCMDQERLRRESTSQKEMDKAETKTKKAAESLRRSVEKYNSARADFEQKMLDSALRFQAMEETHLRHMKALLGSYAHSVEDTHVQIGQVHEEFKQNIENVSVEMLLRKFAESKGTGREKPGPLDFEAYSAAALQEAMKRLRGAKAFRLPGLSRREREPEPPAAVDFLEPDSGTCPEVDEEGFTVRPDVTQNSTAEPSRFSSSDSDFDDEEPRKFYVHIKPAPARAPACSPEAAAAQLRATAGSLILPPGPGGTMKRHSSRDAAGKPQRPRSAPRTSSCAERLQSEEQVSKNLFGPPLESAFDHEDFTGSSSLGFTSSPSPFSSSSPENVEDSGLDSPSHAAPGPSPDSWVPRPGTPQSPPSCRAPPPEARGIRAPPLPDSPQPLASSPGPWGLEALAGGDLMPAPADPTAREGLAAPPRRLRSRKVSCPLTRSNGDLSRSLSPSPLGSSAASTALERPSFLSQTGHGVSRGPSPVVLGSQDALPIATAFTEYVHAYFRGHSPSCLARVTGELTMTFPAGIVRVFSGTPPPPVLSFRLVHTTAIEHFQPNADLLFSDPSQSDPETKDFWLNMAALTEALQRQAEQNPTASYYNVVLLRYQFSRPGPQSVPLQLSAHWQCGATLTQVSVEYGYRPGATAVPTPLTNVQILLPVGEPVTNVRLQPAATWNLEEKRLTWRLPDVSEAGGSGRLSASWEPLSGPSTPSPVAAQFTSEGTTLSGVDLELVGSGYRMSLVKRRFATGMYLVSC
active: vorinostat -0.286
inactive: [1] 0.041 | silmitasertib 0.03 | [2] -0.006 | entospletinib 0.024

ESPL1 (UniProt Q14674)
inactive: [1] 0.027 | vorinostat -0.21 | silmitasertib 0.098 | [2] 0.057 | entospletinib -0.066

FYN (UniProt P06241)
inactive: [1] -0.047 | vorinostat 0.091 | silmitasertib -0.001 | [2] -0.027 | entospletinib 0.156

FBXO9 (UniProt Q9UK97)
Chain of UniProt Q9UK97 (Q9UK97 whole entry, looked up): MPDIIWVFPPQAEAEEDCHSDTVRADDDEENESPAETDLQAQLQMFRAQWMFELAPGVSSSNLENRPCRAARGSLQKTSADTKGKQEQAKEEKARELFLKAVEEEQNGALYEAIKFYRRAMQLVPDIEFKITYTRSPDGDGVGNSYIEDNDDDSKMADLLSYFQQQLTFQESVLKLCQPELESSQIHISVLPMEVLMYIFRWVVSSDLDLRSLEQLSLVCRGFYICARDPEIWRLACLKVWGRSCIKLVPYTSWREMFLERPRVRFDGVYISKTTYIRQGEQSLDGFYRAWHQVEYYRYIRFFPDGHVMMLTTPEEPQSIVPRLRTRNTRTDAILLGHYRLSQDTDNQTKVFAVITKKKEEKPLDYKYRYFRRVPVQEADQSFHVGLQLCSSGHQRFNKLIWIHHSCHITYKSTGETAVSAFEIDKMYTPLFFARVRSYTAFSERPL
inactive: [1] -0.154 | vorinostat -0.135 | silmitasertib 0.009 | [2] -0.046 | entospletinib -0.188

FIGNL1 (UniProt Q6PIW4)
Chain of UniProt Q6PIW4 (Q6PIW4 whole entry, looked up): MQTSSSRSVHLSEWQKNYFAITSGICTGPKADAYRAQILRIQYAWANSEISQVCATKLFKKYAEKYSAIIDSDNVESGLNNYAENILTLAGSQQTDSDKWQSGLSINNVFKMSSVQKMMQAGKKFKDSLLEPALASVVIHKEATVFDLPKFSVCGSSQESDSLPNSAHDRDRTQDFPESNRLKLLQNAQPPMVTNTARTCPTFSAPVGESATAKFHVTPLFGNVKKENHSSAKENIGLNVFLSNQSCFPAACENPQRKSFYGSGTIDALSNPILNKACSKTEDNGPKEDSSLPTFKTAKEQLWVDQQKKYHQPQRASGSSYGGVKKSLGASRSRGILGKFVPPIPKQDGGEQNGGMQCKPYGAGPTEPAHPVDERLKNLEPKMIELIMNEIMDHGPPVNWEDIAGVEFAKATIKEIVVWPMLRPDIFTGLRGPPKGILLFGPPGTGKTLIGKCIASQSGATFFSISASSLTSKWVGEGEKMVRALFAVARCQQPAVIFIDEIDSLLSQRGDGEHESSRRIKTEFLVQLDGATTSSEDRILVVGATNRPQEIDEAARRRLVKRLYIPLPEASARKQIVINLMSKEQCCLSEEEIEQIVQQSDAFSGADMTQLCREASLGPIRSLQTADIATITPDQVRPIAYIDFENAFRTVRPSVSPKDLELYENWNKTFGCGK
inactive: [1] -0.016 | silmitasertib 0.045 | [2] 0 | entospletinib 0.05
active: vorinostat -0.484

ENY2 (UniProt Q9NPA8)
inactive: [1] -0.066 | vorinostat 0.118 | silmitasertib -0.032 | [2] 0.016 | entospletinib -0.018

FAM83D (UniProt Q9H4H8)
active: vorinostat -0.243
inactive: [1] 0 | silmitasertib 0.031 | [2] -0.004 | entospletinib 0.021

FPGT (UniProt O14772)
active: vorinostat -0.574
inactive: [1] -0.014 | silmitasertib 0.008 | [2] -0.015 | entospletinib -0.062

FBLL1 (UniProt A6NHQ2)
inactive: [1] 0.006 | vorinostat 0.094 | silmitasertib 0.034 | [2] -0.017 | entospletinib -0.014

EBP (UniProt Q15125)
inactive: [1] 0.134 | vorinostat 0.1 | silmitasertib -0.033 | [2] 0.097 | entospletinib 0.013

EXTL2 (UniProt Q9UBQ6)
inactive: [1] -0.171 | vorinostat 0.189 | silmitasertib -0.053 | [2] 0.01 | entospletinib -0.036

FKBP8 isoform 2 (UniProt Q14318)
active: vorinostat -0.219
inactive: [1] 0.024 | silmitasertib 0.001 | [2] -0.028 | entospletinib 0.018

EDC4 (UniProt Q6P2E9)
inactive: [1] 0.045 | silmitasertib 0.011 | [2] 0.004 | entospletinib 0.02
active: vorinostat -0.453

EIF1 (UniProt P41567)
Chain of UniProt P41567 (P41567 whole entry, looked up): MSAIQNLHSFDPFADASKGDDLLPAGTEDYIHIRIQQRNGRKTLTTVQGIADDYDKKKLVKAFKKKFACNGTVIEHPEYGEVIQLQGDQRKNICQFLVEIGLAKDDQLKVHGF
inactive: [1] -0.032 | vorinostat 0.12 | silmitasertib -0.024 | [2] 0.036 | entospletinib 0.028

EIF2B4 isoform 2 (UniProt Q9UI10)
inactive: [1] 0.023 | vorinostat -0.209 | silmitasertib 0.013 | [2] -0.002 | entospletinib 0.012

FOXJ3 (UniProt Q9UPW0)
active: vorinostat -0.24
inactive: [1] -0.016 | silmitasertib 0.114 | [2] 0.019 | entospletinib 0.022

FAU (UniProt E9PR30)
inactive: [1] 0.006 | silmitasertib 0.047 | [2] -0.006 | entospletinib 0.016
active: vorinostat 0.212

ERI1 (UniProt Q8IV48)
Chain of UniProt Q8IV48 (Q8IV48 whole entry, looked up): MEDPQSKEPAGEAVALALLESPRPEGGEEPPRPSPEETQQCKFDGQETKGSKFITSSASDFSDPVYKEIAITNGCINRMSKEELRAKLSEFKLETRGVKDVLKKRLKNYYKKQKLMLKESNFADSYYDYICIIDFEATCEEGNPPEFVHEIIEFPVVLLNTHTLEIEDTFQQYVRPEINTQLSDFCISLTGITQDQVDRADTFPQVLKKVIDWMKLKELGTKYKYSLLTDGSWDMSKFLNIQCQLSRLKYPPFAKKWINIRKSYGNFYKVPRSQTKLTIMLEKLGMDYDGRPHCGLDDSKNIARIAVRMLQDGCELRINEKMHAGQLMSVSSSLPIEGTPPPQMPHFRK
inactive: [1] -0.001 | silmitasertib -0.035 | [2] -0.017 | entospletinib 0.041
active: vorinostat -0.221

DTYMK (UniProt P23919)
inactive: [1] -0.022 | silmitasertib 0.071 | [2] -0.023 | entospletinib 0.061
active: vorinostat -0.294

GATAD2A isoform 3 (UniProt Q86YP4)
active: vorinostat -0.213
inactive: [1] 0.023 | silmitasertib -0.028 | [2] 0.019 | entospletinib -0.001

GGA2 (UniProt Q9UJY4)
active: vorinostat -0.313
inactive: [1] -0.042 | silmitasertib 0.016 | [2] 0.022 | entospletinib -0.026

EPN2 (UniProt O95208)
inactive: [1] -0.005 | vorinostat 0.156 | silmitasertib 0.02 | [2] -0.001 | entospletinib 0.012

EIF2B5 (UniProt Q13144)
active: vorinostat -0.227
inactive: [1] 0.013 | silmitasertib -0.009 | [2] -0.029 | entospletinib 0.013

FXR2 (UniProt P51116)
inactive: [1] 0.033 | silmitasertib -0.039 | [2] -0.022 | entospletinib -0.064
active: vorinostat -0.25

EDC3 (UniProt Q96F86)
active: vorinostat -0.277
inactive: [1] 0.02 | silmitasertib 0 | [2] -0.026 | entospletinib 0.013

FMNL1 isoform 3 (UniProt O95466)
inactive: [1] 0.051 | silmitasertib -0.01 | [2] 0.071 | entospletinib -0.066
active: vorinostat -0.292

EXOC2 (UniProt Q96KP1)
active: vorinostat -0.361
inactive: [1] -0.012 | silmitasertib 0.031 | [2] 0.022 | entospletinib 0.024

ESYT2 (UniProt H7BXI1)
active: vorinostat 0.243
inactive: [1] -0.041 | silmitasertib -0.002 | [2] -0.002 | entospletinib 0.019

EPS8L2 (UniProt Q9H6S3)
Chain of UniProt Q9H6S3 (Q9H6S3 whole entry, looked up): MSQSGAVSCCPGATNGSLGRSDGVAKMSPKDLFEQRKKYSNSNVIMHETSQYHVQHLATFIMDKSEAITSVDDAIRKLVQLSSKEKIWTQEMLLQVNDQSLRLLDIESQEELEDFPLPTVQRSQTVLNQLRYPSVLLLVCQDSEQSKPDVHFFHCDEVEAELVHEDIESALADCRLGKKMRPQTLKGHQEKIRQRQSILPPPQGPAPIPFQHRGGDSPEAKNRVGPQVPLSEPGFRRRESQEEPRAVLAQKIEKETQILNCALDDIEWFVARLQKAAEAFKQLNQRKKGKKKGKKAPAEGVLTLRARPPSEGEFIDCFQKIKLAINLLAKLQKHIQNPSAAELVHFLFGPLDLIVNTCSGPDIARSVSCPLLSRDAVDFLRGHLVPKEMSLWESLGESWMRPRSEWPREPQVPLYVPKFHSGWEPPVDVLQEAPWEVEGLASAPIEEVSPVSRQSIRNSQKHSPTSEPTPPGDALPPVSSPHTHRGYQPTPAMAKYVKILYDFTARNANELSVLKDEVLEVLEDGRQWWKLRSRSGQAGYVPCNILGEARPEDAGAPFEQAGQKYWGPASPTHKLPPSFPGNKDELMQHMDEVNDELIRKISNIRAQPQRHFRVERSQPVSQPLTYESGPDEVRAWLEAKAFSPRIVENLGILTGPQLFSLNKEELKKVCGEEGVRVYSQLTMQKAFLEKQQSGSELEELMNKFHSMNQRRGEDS
active: entospletinib 0.33
inactive: vorinostat 0.017 | silmitasertib -0.019 | [2] 0.026

— the supplement of paper PMC10849652
